# From PubChem BioAssay AID1578 (Sanford-Burnham Center for Chemical Genomics, 2009)
# In all, about 290,000 compounds went through this assay and about 3,000 (1%) were called active. Shown is part of a subset that was picked to be rich in actives. A number with no mark means an inactive call. Cut-off read from the data, not from the text of the source: active = inhibition mostly above about 36% (no sharp cut-off); inactive = mostly below about 34%.
# Assay: inhibition of NOD1-driven NF-kB reporter – cell-based, luminescence, uHTS, primary screen (AID 1578);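 note: HEK-293T reporter cells stimulated with the NOD1 agonist gamma-tri-DAP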
# Conditions: NOD1-driven NF-kB luciferase reporter cells, at 4 µM, stronger effect = higher value
row,SMILES,inhibition
1,CCOC(=O)c1c(NC(=O)CSc2nnc(C)c(=O)[nH]2)sc(C)c1C,17.3%
2,Cc1ccc(C)c(C(=O)N(C)CC(=O)Nc2ccccc2C(F)(F)F)c1,35.4%
3,CCN(CC)S(=O)(=O)c1ccc(N2CCCC2)c(NS(=O)(=O)c2ccccc2)c1,4.1%
4,COc1ccccc1C(=O)NC1CC2CCC(C1)N2Cc1ccccc1 (stereo unspecified),-9.7%
5,NC(=O)C1CCN(c2nc(C3CC3)nc3c2nnn3Cc2ccccc2Cl)CC1,10.7%
6,CN1C2=CC=CC=CC2=[N+](C)C12C([N+](=O)[O-])=CC(=[N+]([O-])[O-])C=C2[N+](=O)[O-] (stereo unspecified),57.4% (active)
7,COC(=O)c1ccc(COc2ccc(/C=C/C(=O)c3ccc(OC)c(CSCC(=O)O)c3)cc2OC)cc1,49.5% (active)
8,NNC(=O)c1cccn(Cc2cccc(C(F)(F)F)c2)c1=O,-7.3%
9,Cc1ccc(C)c(OCC(=O)Nc2ccc(S(=O)(=O)Nc3ncccn3)cc2)c1,-12.1%
10,Cc1ccccc1OCC(=O)Nc1ccc2[nH]ncc2c1,-17.7%
11,O=C1c2ccccc2-c2onc3ccc(Oc4ccccc4)c1c23,86.3% (active)
12,O=C(Nc1ccccc1)c1nnsc1S(=O)(=O)c1ccc(Cl)cc1,67.9%
13,COc1cc(/C=C(\C#N)C(=O)N2CCOCC2)ccc1OCc1ccccc1,-23.3%
14,COc1ccc(Cl)cc1NC(=O)CN1C(=O)CSC1=O,-3.2%
15,COc1ccc(NC(=O)C(Cl)=C(Cl)Cl)cn1,30.7%
16,Nc1ccc(Nc2ccccc2N)cc1,2.7%
17,COc1cc2c3c(c1)C1(C(=O)N3C(C)(C)C=C2C)C(C#N)=C(N)Oc2cc(C)oc(=O)c21 (stereo unspecified),-10.4%
18,CCCCCn1c(N)c(C#N)c2nc3ccccc3nc21,8.5%
19,Cc1cc(C(=O)N2CCCC(CCC(=O)N3CCN(c4ccccn4)CC3)C2)c(C)o1 (stereo unspecified),-25.2%
20,CC1Cc2c([nH]c3ccccc23)C(=O)N1 (stereo unspecified),26.8%
21,O=S(=O)(N/N=C\c1c(F)cccc1Cl)c1ccc(Cl)cc1,-0.4%
22,CCOc1ccc(S(=O)(=O)N(C)c2ccc(OCC(=O)NCCc3ccc(OC)cc3)cc2)cc1,-14%
23,CCOC(=O)C1=C(CSc2nc3ccccc3s2)NC(=O)NC1c1ccc(OC)cc1 (stereo unspecified),67.5% (active)
24,CN1CCN(c2nc3ccccc3nc2C(C#N)C(=O)OC2CCCCC2)CC1 (stereo unspecified),11.4%
25,CCOc1ccc(-c2nnc3n2N=C(c2ccc(OC)cc2)CS3)cc1,4.9%
26,COc1ccc(C(=O)CN2C(=O)c3ccccc3C2=O)cc1,-9.8%
